Assay results: PubChem BioAssay (NCI)
“And” between values parts separate entries of the source, which are not always exact repeats. Equal values may be shown once. Compounds without any hit were thinned out: in the full panel of roughly 79,000, 15% have a hit. The source made the active and inactive calls. No stated cut-off is given here; in the data, active means growth inhibition above about 70%; inactive means the rest.

Tests used:
[1] = NCI Yeast Anticancer Drug Screen. Data for the rad50 strain (AID 155);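 further: 0% = growth of vehicle-only cultures of the same strain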; settings: S. cerevisiae rad50 strain growth inhibition, active compounds read high; at 50.0 µM unless noted
Procedure, shortened: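 Relative growth inhibition (compound vs vehicle) was measured in yeast with a defined repair-gene alteration.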

[2] = NCI Yeast Anticancer Drug Screen. Data for the mec2-1 strain (AID 157); settings: S. cerevisiae mec2-1 strain, active compounds read high; at 50.0 µM unless noted
Procedure, shortened: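 Vehicle-treated cultures served as reference for growth inhibition of compound-exposed mec2-1 yeast.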

[3] = NCI Yeast Anticancer Drug Screen. Data for the sgs1 mgt1 strain (AID 161);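 further: 0% = growth of cultures given vehicle only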; settings: S. cerevisiae sgs1 mgt1 strain, active compounds read high; at 50.0 µM unless noted
Procedure, shortened: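 Genetically altered yeast, compound exposure, growth inhibition relative to vehicle.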

[4] = NCI Yeast Anticancer Drug Screen. Data for the cln2 rad14 strain (AID 165);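 further: 0% = growth equal to vehicle treated cultures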; settings: S. cerevisiae cln2 rad14 strain, active compounds read high; at 50.0 µM unless noted
Procedure, shortened: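 Each compound was tested on cln2 rad14 yeast. Inhibition of growth was calculated against vehicle-exposed controls.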

[5] = NCI Yeast Anticancer Drug Screen. Data for the bub3 strain (AID 167); settings: S. cerevisiae bub3 mutant strain, active compounds read high; at 50.0 µM unless noted
Procedure, shortened: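 Screening used yeast with an engineered genetic alteration affecting cell cycle control. Compound-exposed cultures were compared with vehicle cultures, and reduced growth was taken as inhibition.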

[6] = NCI Yeast Anticancer Drug Screen. Data for the mlh1 rad18 strain (AID 175); settings: S. cerevisiae mlh1 rad18 strain growth inhibition, active compounds read high; at 50.0 µM unless noted
Procedure, shortened: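 Vehicle-treated cultures served as the reference for growth inhibition in a yeast strain carrying DNA damage repair alterations exposed to each compound.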

Measured: growth inhibition

COc1cccc(C2C(C(=O)Nc3cc(=O)n(C)c(=O)n3C)=C(C)NC(C)=C2C(=O)Nc2cc(=O)n(C)c(=O)n2C)c1O
inactive: [1] -15.1% | [2] 13% | [3] 13.4% | [4] 12.2% | [5] 2.55% | [6] 14.8%

CCS(=O)(=O)CC(O)CS(=O)(=O)CC
inactive: [1] 6.5% | [2] -6.35% | [3] -38% | [4] -4.95% | [5] -6.35% | [6] -15.4%

O=c1nc2c(c(-c3ccc(F)cc3)[nH]1)COC/C2=C\c1ccc(F)cc1
inactive: [1] 18.2% | [2] 11.3% | [3] 34.5% | [4] 21.1% | [5] 28.6% | [6] 33.2%

CCCCOC(=O)COCC(=O)OC(C)C(=O)OCCCC (centres undefined)
inactive: [1] -20.9% | [2] 13.1% | [3] 6.55% | [4] -22.1% | [5] 20% | [6] 4.1%

CCOC(=O)c1c2ccc(/C=C/C(=O)OC)ccc-2c(C(=O)OCC)c1N
inactive: [1] -23.8% | [2] -24.4% | [3] -23.4% | [4] -23.2% | [5] -37.6% | [6] -4.35%

COCN1C(=N)C(C(=O)OC(C)(C)C)=C2C=C(O)C=CC21C (centres undefined)
inactive: [1] -4.5% | [2] 14.7% | [3] -23.4% | [4] 9.1% | [5] 22.2% | [6] 2.55%

N.N.N.N.O=C([O-])O.O=C([O-])[O-].[Co+3]
inactive: [1] 2.15% | [2] 3.4% | [3] 12.1% | [4] 26.9% | [5] 24.2% | [6] 8.95%

Cc1ccc(S(=O)(=O)Nc2ccc([N+](=O)[O-])cc2-c2ccccc2)cc1
inactive: [1] -0.25% | [2] -9.2% | [3] 0.2% | [4] -1.15% | [5] 5.15% | [6] 4.2%

CCOC(=O)C(Sc1ccc(C)cc1)C(Sc1ccc(C)cc1)C(=O)OCC (centres undefined)
inactive: [1] 0.6% | [2] -6.6% | [3] 11.2% | [4] -17.3% | [5] -0.3% | [6] -0.75%

COc1ccccc1/C=C1\C(=O)N(C(=O)c2ccc(NC(C)=O)cc2)N=C1C
inactive: [1] 1.6% | [2] -27.1% | [3] -34.8% | [4] -3.2% | [5] -23.9% | [6] -26.1%

CCN(CC)CCOC(=O)c1ccc(NC(=O)OCCOCCOC(=O)Nc2ccc(C(=O)OCCN(CC)CC)cc2)cc1
inactive: [1] -1.8% | [2] -4.3% | [3] 9.25% | [4] -1.1% | [5] -3.1% | [6] 14.7%

CC(CN(CP(=O)([O-])[O-])CP(=O)([O-])[O-])N(CP(=O)([O-])[O-])CP(=O)([O-])[O-].N.N.[Pt+2] (centres undefined)
inactive: [1] -18.6% | [2] -20.5% | [3] -18.9% | [4] 23.6% | [5] 9.9% | [6] -10.8%

Cc1ccccc1NC(=O)C(=O)CC(=O)c1sc(-n2nc(-c3ccccc3)cc2-c2ccccc2)nc1C
inactive: [1] 12.3% | [2] -4.3% | [3] 5.45% | [4] 16.4% | [5] 2.05% | [6] -17.8%

CC(O)C(O)C(O)C(O)c1nc2ccccc2[nH]1 (centres undefined)
inactive: [1] -18.4% | [2] -3.35% | [3] -20.6% | [4] -37% | [5] 4.35% | [6] 9.9%

COc1ccccc1-n1c(=O)c(N=Nc2ccc(Br)cc2)c(O)n(-c2ccccc2C)c1=S
inactive: [1] 49.1% | [2] 0.85% | [3] 44.7% | [4] -11.1% | [5] -2.45% | [6] 17.6%

Cn1nnn(Cc2ccccc2)/c1=N/C(=S)Nc1ccccc1
inactive: [1] -11.6% | [2] -6.75% | [3] -4.05% | [4] -7.45% | [5] 3.1% | [6] -21.4%

CCSC(=O)C(F)(F)F
inactive: [1] -9.95% | [2] -47.9% | [3] -51.4% | [4] -1.2% | [5] -18.1% | [6] -25.6%

O=C(CSC(=S)N1CCOCC1)Nc1nc2c(s1)CCCC2
inactive: [1] -15.1% | [2] -32% | [3] -28.2% | [4] 2.6% | [5] -1.65% | [6] -16.3%

CC1=Nc2ccccc2S/C1=C(/C)NNS(=O)(=O)c1ccc(C)cc1
inactive: [1] 10.1% | [2] -0.05% | [3] 0.25% | [4] -6.3% | [5] 7.75% | [6] 18.1%

O=C(O)CCC1NCCCO1 (centres undefined)
inactive: [1] 1.85% | [2] 3% | [3] 3.7% | [4] -35.1% | [5] -4.15% | [6] 0.75%

CC(C)(C)OC(=O)NNS(=O)(=O)CCC(NC(=O)OCc1ccccc1)C(=O)OCc1ccccc1 (centres undefined)
active: [2] 93.2% | [4] 86.5% | [5] 94.5% | [6] 95.6%
inactive: [1] 46.7% | [3] 51.1%

O=C(O)CCSCCC(=O)O
inactive: [1] -22.8% | [2] -2.5% | [3] -29.4% | [4] -48.4% | [5] -13.6% | [6] 22.4%

Oc1ccc(-c2c3ccccc3c(-c3ccc(O)cc3)c3ccccc23)cc1
inactive: [1] -0.85% | [2] -9.6% | [3] -31.6% | [4] -7.2% | [5] -9.15% | [6] 1.15%

CCN(CC)/N=C/c1cc([N+](=O)[O-])ccc1O
inactive: [1] 24.9% | [2] 5.4% | [3] -6.85% | [4] -50.9% | [5] 2.9% | [6] 15.7%

CN(C)c1ccc(C=Nc2c(N)n(C)c(=O)n(C)c2=O)cc1
inactive: [1] -12.3% | [2] -0.2% | [3] -11.2% | [4] -32.7% | [5] -9.45% | [6] -2.9%

C/C=C/C=C/C(=O)OCCCC
inactive: [1] 6.95% | [2] -0.65% | [3] -8.55% | [4] 5.65% | [5] 15.1% | [6] -1.75%

CC[O-].CC[O-].CN(C)c1ccc([O-])cc1.CN(C)c1ccc([O-])cc1.[Ti+4]
inactive: [1] -29.9% | [2] 9.5% | [3] 2.2% | [4] 20.2% | [5] -9.15% | [6] -1.8%

CCCOC(=O)CCCC(=O)N(C(C)C)C(C)C
inactive: [1] -12.3% | [2] -2.7% | [3] 12.2% | [4] -29.5% | [5] 21.9% | [6] 4.65%

CCOc1ccc(N=Cc2ccc3cc(C)ccc3n2)cc1
inactive: [1] -9.95% | [2] -9.65% | [3] -2.4% | [4] 12.2% | [5] -1.8% | [6] -19.9%

OCC(O)COc1ccc(Cl)cc1 (centres undefined)
inactive: [1] -5% | [2] -12.8% | [3] -1.25% | [4] 2.05% | [5] 6.4% | [6] 9%

O=S(=O)(N/N=C1\CC2CCC1C2)c1ccccc1 (centres undefined)
inactive: [1] -7.05% | [2] -16.1% | [3] -16.9% | [4] 27.8% | [5] 21.4% | [6] 4.4%

N#CC1CSCC1=O (centres undefined)
inactive: [1] -6.5% | [2] -8.8% | [3] -20.4% | [4] -12.8% | [5] 9.9% | [6] -1.9%

C=CC(C)(C)c1c(OC)cc(-c2ccccc2)oc1=O
inactive: [1] -7.65% | [2] -34.4% | [3] 29.6% | [4] -23% | [5] 20.6% | [6] -9.9%

CCC(C)C(O)C(C(=O)O)C1CCCCC1 (centres undefined)
inactive: [1] 31.6% | [2] 23.2% | [3] 15.4% | [4] 39.5% | [5] 23.9% | [6] 26%

COCCOC(=O)OCCOC
inactive: [1] -1.5% | [2] 3.65% | [3] 4.75% | [4] -31.7% | [5] -12.8% | [6] 11.7%

CC1=C(C)C(C#N)(C(=O)CBr)C(=N)O1 (centres undefined)
inactive: [1] 37.4% | [2] 28.1% | [3] 44% | [4] 0% | [5] 33.1% | [6] 68.2%

CC(C)(O)C1CC(=O)C(C)(C2C(O)CC3(C)C4CC=C5C(CCC(O)C5(C)C)C4(C)C(=O)CC23C)O1 (centres undefined)
inactive: [1] 65% | [2] 63% | [3] 45% | [4] 42.9% | [5] 56.1% | [6] 47.6%

O=C(O)c1cccnc1C(=O)O
inactive: [1] -23.8% and 10.8% | [2] -8.85% and -5.35% | [3] 2.65% and -2.2% | [4] -30.2% and 10.3% | [5] -12% and -28.2% | [6] 3.9% and 8.65%

Cc1c(OCCCOc2ccc3c(=O)cc(-c4ccccc4)oc3c2C)ccc2c(=O)cc(-c3ccccc3)oc12
inactive: [1] -35.6% | [2] -18.1% | [3] -13.7% | [4] 31.5% | [5] -39.9% | [6] -31.8%
